Assay results: PubChem BioAssay (EPA / NIEHS)
Calls of active or inactive are those of the source. How the source made its calls: active means hit-call score of the fitted dose curve at least 0.9, where 1 is the maximum; inactive means score below 0.9.

read-out: solute carrier (SLCO1B1), SLCO1B1 (gene 10599); experiment: LTEA_HepaRG_SLCO1B1: Life Technologies and Expression Analysis (LTEA) Assay for solute carrier (SLCO1B1) using HepaRG (AID 2283530); details: mRNA level, 48 h; actives raise or lower the signal
Outline: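 Gain or loss of SLCO1B1 mRNA is fitted against the 0.5% DMSO vehicle in human HepaRG liver cells treated 48 h at up to 100 uM in half-log steps. Expression comes from qRT-PCR normalized to endogenous controls.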

Compound	AC50	outcome
Cc1cc(F)ccc1-c1cc(N2CC[C@@H](O)[C@H]2CO)ncc1N(C)C(=O)C(C)(C)c1cc(C(F)(F)F)cc(C(F)(F)F)c1	12.9 µM (active)	–
Cc1cccc2ccccc12	–	inactive
CC1(C)NC(=O)N(c2ccc([N+](=O)[O-])c(C(F)(F)F)c2)C1=O	69.3 µM (active)	–
CCCCCCCCN(C)CCCCCCCC	–	inactive
CO[C@H]1/C=C/O[C@@]2(C)Oc3c(C)c(O)c4c(O)c(c(/C=N/N5CCN(C)CC5)c(O)c4c3C2=O)NC(=O)/C(C)=C\C=C\[C@H](C)[C@H](O)[C@@H](C)[C@@H](O)[C@@H](C)[C@H](OC(C)=O)[C@@H]1C	–	inactive
Cc1cc2c(cc1C(F)(F)F)N(C(=O)Nc1ccc(Oc3cccnc3C)nc1)CC2	–	inactive
O=c1c(-c2ccc(O)cc2)coc2cc(O)cc(O)c12	–	inactive
Oc1ccc2ccccc2c1	–	inactive
O=C(O)Cc1cc(I)c(Oc2ccc(O)c(I)c2)c(I)c1	82.7 µM (active)	–
CC(C)(C)c1csc(-c2cc3cc(OCc4ccccc4CC(=O)O)ccc3o2)n1	50 µM (active)	–
CC[C@@H]1C[C@H](N(Cc2cc(C(F)(F)F)cc(C(F)(F)F)c2)C(C)=O)c2cc(C(F)(F)F)ccc2N1C(=O)OC(C)C	–	inactive
CC[C@H](NC(=O)c1cc(F)ccc1NS(=O)(=O)c1cccc2cccnc12)c1ccccc1	77.6 µM (active)	–
CCCC(=O)OCCC(C)C	–	inactive
O=c1ccc2ccccc2o1	–	inactive
Clc1ccccc1C(c1ccccc1)(c1ccccc1)n1ccnc1	23.7 µM (active)	–
CCN(Cc1cccc(S(=O)(=O)O)c1)c1ccc(C(=C2C=CC(=[N+](CC)Cc3cccc(S(=O)(=O)O)c3)C=C2)c2ccccc2S(=O)(=O)[O-])cc1	–	inactive
CCN(CC)C(=O)c1cc(S(=O)(=O)Cc2ccccc2)c(N2CCC(c3ccccc3)CC2)cc1N(CC)CCN(C)C	33.3 µM (active)	–
O=C1O[C@H]([C@@H](O)CO)C(O)=C1O	–	inactive
O=c1[nH]sc2ccccc12	–	inactive
CC(C)(c1cc(Br)c(O)c(Br)c1)c1cc(Br)c(O)c(Br)c1	–	inactive

read-out: sulfotransferase 2A1 (SULT2A1), SULT2A1 (gene 6822); experiment: LTEA_HepaRG_SULT2A1: Life Technologies and Expression Analysis (LTEA) Assay for sulfotransferase 2A1 (SULT2A1) using HepaRG (AID 2283531); details: mRNA level, 48 h; actives raise or lower the signal
Outline: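 Cells were plated and cultured 48 h, switched to serum-free induction medium, then dosed in duplicate for 48 h (8 concentrations, max 100 uM). RNA was isolated and SULT2A1 expression measured by qRT-PCR; gain or loss of signal fitted relative to DMSO.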

Compound	outcome	AC50
CCCCCc1ccc(N)cc1	inactive	–
Cc1c2ccccc2c(C)c2c1ccc1ccccc12	–	71.1 µM (active)
O=CCCCC=O	inactive	–
Cc1cn([C@H]2C[C@H](N=[N+]=[N-])[C@@H](CO)O2)c(=O)[nH]c1=O	inactive	–
Cc1occc1C(=O)Nc1ccc(C(=O)N2CCC(F)(F)/C(=C\C(=O)N3CCC(N4CCCCC4)CC3)c3ccccc32)cc1	inactive	–
OC12N=C(c3ccccc3)SC1Cc1cc(Cl)ccc12 (configuration not stated)	–	14 µM (active)
CC(C)(O)c1ccc(CNC(=O)c2cccnc2Oc2ccc3nonc3c2)cc1	inactive	–
NCc1cccc(C2CCN(C(=O)c3ccc(C#Cc4ccccc4F)o3)CC2)c1	–	92.9 µM (active)
c1ccc2ccccc2c1	inactive	–
O=C(O)Cn1c(=O)n(Cc2ccc(Br)cc2F)c(=O)c2ccc(Cl)cc21	inactive	–
C[C@]12CC[C@@H]3c4ccc(O)cc4CC[C@H]3[C@@H]1CCC2=O	inactive	–
OCCO	inactive	–
COc1cc(C(=O)NC2CCN(C)CC2)ccc1Nc1ncc2c(n1)N(C1CCCC1)CC(F)(F)C(=O)N2C	–	11.6 µM (active)
O=C(OCCCCCCOC(=O)c1ccccc1)c1ccccc1	inactive	–
Cc1ncc(CO)c(CO)c1O	inactive	–
COc1ccc2cc(S(=O)(=O)N[C@H](CC(=O)N[C@H](Cc3ccc(CN4[C@H](C)CCC[C@@H]4C)cc3)C(=O)N(C)C(C)C)c3ccc4c(c3)OCO4)ccc2c1	–	75.2 µM (active)
O=C(Nc1ccc(Cl)cc1)Nc1ccc(Cl)c(Cl)c1	–	22.7 µM (active)
Cc1cc(F)ccc1-c1cc(N2CC[C@@H](O)[C@H]2CO)ncc1N(C)C(=O)C(C)(C)c1cc(C(F)(F)F)cc(C(F)(F)F)c1	–	24.7 µM (active)
Cc1cccc2ccccc12	inactive	–

Compound	outcome	AC50
CC1(C)NC(=O)N(c2ccc([N+](=O)[O-])c(C(F)(F)F)c2)C1=O	–	84.1 µM (active)
CCCCCCCCN(C)CCCCCCCC	inactive	–
CO[C@H]1/C=C/O[C@@]2(C)Oc3c(C)c(O)c4c(O)c(c(/C=N/N5CCN(C)CC5)c(O)c4c3C2=O)NC(=O)/C(C)=C\C=C\[C@H](C)[C@H](O)[C@@H](C)[C@@H](O)[C@@H](C)[C@H](OC(C)=O)[C@@H]1C	inactive	–
Cc1cc2c(cc1C(F)(F)F)N(C(=O)Nc1ccc(Oc3cccnc3C)nc1)CC2	inactive	–
O=c1c(-c2ccc(O)cc2)coc2cc(O)cc(O)c12	inactive	–
Oc1ccc2ccccc2c1	inactive	–
O=C(O)Cc1cc(I)c(Oc2ccc(O)c(I)c2)c(I)c1	–	79.5 µM (active)
CC(C)(C)c1csc(-c2cc3cc(OCc4ccccc4CC(=O)O)ccc3o2)n1	–	34 µM (active)
CC[C@@H]1C[C@H](N(Cc2cc(C(F)(F)F)cc(C(F)(F)F)c2)C(C)=O)c2cc(C(F)(F)F)ccc2N1C(=O)OC(C)C	inactive	–
CC[C@H](NC(=O)c1cc(F)ccc1NS(=O)(=O)c1cccc2cccnc12)c1ccccc1	–	84.8 µM (active)
CCCC(=O)OCCC(C)C	inactive	–
O=c1ccc2ccccc2o1	inactive	–
Clc1ccccc1C(c1ccccc1)(c1ccccc1)n1ccnc1	–	23.3 µM (active)
CCN(Cc1cccc(S(=O)(=O)O)c1)c1ccc(C(=C2C=CC(=[N+](CC)Cc3cccc(S(=O)(=O)O)c3)C=C2)c2ccccc2S(=O)(=O)[O-])cc1	inactive	–
CCN(CC)C(=O)c1cc(S(=O)(=O)Cc2ccccc2)c(N2CCC(c3ccccc3)CC2)cc1N(CC)CCN(C)C	–	32.6 µM (active)
O=C1O[C@H]([C@@H](O)CO)C(O)=C1O	inactive	–
O=c1[nH]sc2ccccc12	inactive	–
CC(C)(c1cc(Br)c(O)c(Br)c1)c1cc(Br)c(O)c(Br)c1	–	91.4 µM (active)
